Rows were chosen to be rich in hits. Some 2.9% of all compounds tested hit in one or more screens of this group.
Wnt act: activates Wnt/beta-catenin signaling in a reporter cell assay; activator, plate reader; activation, % at 9.35 µM; hit rate 1.2% among 300,000; AID 743398; in the data active = activation above about 30%, passing the limit was not always enough; inconclusive = no clear call, values can overlap the other calls
PfHsp90 set2: reduces growth (ATP signal) of yeast expressing P. falciparum Hsp90; S. cerevisiae expressing PfHsp90, BacTiter-Glo ATP, 48 h; yeast lacking PDR1 and PDR3 efflux regulators; inhibition, % at 9.4 µM; hit rate 0.32% among 310,000; AID 504621;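 active = every replicate shows inhibition above about 80%, whatever the replicate mean, limit read from the data; inconclusive = mean inhibition reaches the set limit but some replicate falls short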
NSD2 inh: inhibitors of human histone methyltransferase NSD2. NSD2 peptide methylation, AlphaScreen, 120 min. inhibition, % at 12.5 µM. AID 743445. hit rate 0.54% among 310,000. O96028; in the data active = inhibition above about 50%
Target sequence (O96028 whole entry, looked up): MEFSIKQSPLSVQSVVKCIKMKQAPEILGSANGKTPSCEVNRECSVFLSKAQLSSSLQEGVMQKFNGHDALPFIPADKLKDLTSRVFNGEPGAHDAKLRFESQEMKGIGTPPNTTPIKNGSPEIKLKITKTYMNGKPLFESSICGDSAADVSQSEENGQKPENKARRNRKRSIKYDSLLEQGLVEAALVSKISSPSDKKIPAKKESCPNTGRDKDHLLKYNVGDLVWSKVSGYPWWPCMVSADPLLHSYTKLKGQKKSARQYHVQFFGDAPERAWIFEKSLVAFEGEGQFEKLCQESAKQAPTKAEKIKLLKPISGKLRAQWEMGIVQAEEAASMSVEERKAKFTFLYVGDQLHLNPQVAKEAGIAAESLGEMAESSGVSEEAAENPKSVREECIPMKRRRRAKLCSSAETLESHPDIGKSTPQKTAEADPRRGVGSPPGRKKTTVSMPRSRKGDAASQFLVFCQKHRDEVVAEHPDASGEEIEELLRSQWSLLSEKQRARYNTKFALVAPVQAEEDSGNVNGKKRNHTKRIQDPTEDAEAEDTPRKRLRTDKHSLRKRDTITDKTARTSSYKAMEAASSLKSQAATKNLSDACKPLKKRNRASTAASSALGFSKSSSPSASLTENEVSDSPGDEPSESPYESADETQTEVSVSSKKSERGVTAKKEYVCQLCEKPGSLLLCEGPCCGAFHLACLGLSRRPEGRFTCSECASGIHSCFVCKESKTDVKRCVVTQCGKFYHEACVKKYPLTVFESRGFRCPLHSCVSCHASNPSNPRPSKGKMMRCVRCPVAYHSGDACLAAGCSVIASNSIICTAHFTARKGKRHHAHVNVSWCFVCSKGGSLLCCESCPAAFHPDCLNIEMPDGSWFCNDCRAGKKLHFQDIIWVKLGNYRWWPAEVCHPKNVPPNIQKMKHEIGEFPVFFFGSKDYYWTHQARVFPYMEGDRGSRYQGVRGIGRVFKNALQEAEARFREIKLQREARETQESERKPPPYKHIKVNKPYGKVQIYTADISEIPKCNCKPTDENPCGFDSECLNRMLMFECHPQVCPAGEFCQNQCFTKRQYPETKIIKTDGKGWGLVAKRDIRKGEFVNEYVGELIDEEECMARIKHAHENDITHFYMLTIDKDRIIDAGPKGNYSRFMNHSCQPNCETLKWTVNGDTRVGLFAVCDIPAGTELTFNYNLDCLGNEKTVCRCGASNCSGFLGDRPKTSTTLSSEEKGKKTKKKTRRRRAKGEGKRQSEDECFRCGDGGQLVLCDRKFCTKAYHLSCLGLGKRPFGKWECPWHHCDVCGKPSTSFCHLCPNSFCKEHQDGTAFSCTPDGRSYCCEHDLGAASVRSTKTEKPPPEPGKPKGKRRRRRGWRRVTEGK
MITF TRPM1 inh: reduces MITF-dependent TRPM1 promoter luciferase signal; SK-MEL-5 TRPM1 promoter luciferase, 24 h; hit rate 0.83% among 330,000; inhibition, % at 12.5 µM;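 active = mean inhibition across replicates of 60% or more, whatever share of single replicates reaches that level; inconclusive = some that reach 60%, reason not given; inactive = mean inhibition across replicates below 60%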
Glyco luc inh: blocks N-linked glycosylation in D54 reporter cells; D54 ERlucT glycosylation luciferase reporter, 24 h; percent of 100 nM tunicamycin response; reporter increase, % at 12.5 µM; hit rate 0.23% among 360,000; AID 588692;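 active = mean luciferase reporter signal, scaled so untreated is 0 and the glycosylation-blocking control 100, at or above a set limit in every replicate; inconclusive = mean reaches the limit but not every replicate does; inactive = mean below the limit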;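 also: luciferase carries N-glycosylation sites so blocking glycosylation raises the light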
MITF TRPM1 HTS: MITF TRPM1 promoter activation in melanoma cells | SK-MEL-5 TRPM1-promoter luciferase, 24 h; % of positive control, neutral wells = 0 | activation, % at 12.5 µM | hit rate 0.75% among 300,000 | AID 588334;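 active = mean activation of at least 80% with every replicate also reaching 80%; inconclusive = mean reaches 80% but some replicate falls short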
Each line names hits and unclear results; the compound was inactive in the other large screens.

O=C(COC(=O)/C=C/c1ccccc1)NC(=O)NCc1ccccc1	none
COCC(=O)OCc1cc2cccc(C)c2[nH]c1=O	Wnt act 42
COc1ccc(C(=O)/C=C\c2ccc(NC(=O)c3cccs3)cc2)cc1	Glyco luc inh 48.1 (no result: Wnt act)
COc1cc(C=NO)nc(-c2ccccn2)c1	PfHsp90 set2 98, MITF TRPM1 inh 79 (no result: MITF TRPM1 HTS)
CCC(C(=O)NCc1ccco1)n1nc(C)n2c(cc3occc32)c1=O (stereo not given)	none
COc1cccc(OCc2cc(C(=O)N3CCN(c4ccccc4OC)CC3)no2)c1	Wnt act 37, MITF TRPM1 HTS 83
COCCN(Cc1ccc(C)cc1)C(=O)[C@@H](Cc1ccccc1)NC(=O)[C@H]1O[C@@H](n2ccc(=O)[nH]c2=O)[C@H](O)[C@@H]1O	none (no result: PfHsp90 set2, NSD2 inh, MITF TRPM1 inh, Glyco luc inh, MITF TRPM1 HTS)
O=C(CSCc1ccccc1)Nc1cccc(F)c1	Wnt act 63, MITF TRPM1 HTS 95
O=C(O)c1ccc(NC2=C(N3CCOCC3)C(=O)c3ccccc3C2=O)cc1	NSD2 inh 95
COc1ccccc1OCCNC(=O)c1ccc2c(c1)OCCO2	Wnt act 52.0
Cc1ccc(C)c(OCc2cc(C(=O)N3CC[C@H](O)C3)no2)c1	Wnt act 37, MITF TRPM1 HTS 132
Cc1ccc(O)c(-c2cc(-c3cccc(F)c3)n[nH]2)c1	PfHsp90 set2 100
OC(c1ccccc1)(c1nc(-c2ccc(F)c(Cl)c2)cs1)C(F)(F)F (stereo not given)	none (no result: PfHsp90 set2, MITF TRPM1 inh, MITF TRPM1 HTS)
CN(C)CCCNC(=O)C[C@H]1C[C@H](C(=O)N2CCCCC2)[C@@]2(CCc3ccccc3)c3[nH]c4ccc(Cl)cc4c3CCN2C1=O	MITF TRPM1 inh 105 (no result: NSD2 inh)
CCn1c(C)nc2cc(C(=O)N/N=C/c3cccc(O)c3O)ccc21	Wnt act 41
COc1ccc(C2C(C(=O)N3CCN(c4ccccc4Cl)CC3)CC(=O)N2c2ccc(OC)cc2)cc1 (stereo not given)	none (no result: Wnt act, PfHsp90 set2, MITF TRPM1 inh, Glyco luc inh, MITF TRPM1 HTS)
Cc1ccc(S(=O)(=O)Nc2cc3c(C(=O)Nc4ccccc4)c(C)oc3c3ccccc23)cc1	none
COC(=O)c1cc2c(c3c4cc(C)ccc4n(S(=O)(=O)c4cccc(C)c4)c13)C(=O)N(Cc1ccccc1OC)C2	none (no result: PfHsp90 set2, MITF TRPM1 inh, Glyco luc inh, MITF TRPM1 HTS)
Cc1ccc(NC(=O)c2cc3c(s2)CCCC3)cc1	Wnt act 61, MITF TRPM1 HTS 148
CN(c1cccnc1)c1ccc(NC(=O)CCc2c[nH]c3ccccc23)cc1Br	none (no result: PfHsp90 set2, MITF TRPM1 inh, Glyco luc inh, MITF TRPM1 HTS)
Cc1cc(Cl)ccc1OCC(=O)OCC(=O)NC1CCS(=O)(=O)C1 (stereo not given)	none
CCOC(=O)C(=Cc1ccc(Br)cc1)C(=O)OCC	none
CCC(=O)Nc1ccc(C(=O)OCc2ccccc2Cl)cc1	MITF TRPM1 HTS 121 (no result: Wnt act)
COc1ccc(Sc2ccccc2CN(C)C)cc1OC	none (no result: Wnt act)
c1ccc(CSc2ccc(-c3cccnc3)nn2)cc1	MITF TRPM1 HTS 89 (no result: PfHsp90 set2)
Cc1ccc(C)n1/N=C1/NC(=O)CS1	NSD2 inh 143.9
Oc1c(Br)cc(Br)c(/C=N/n2c(-c3ccccc3)n[nH]c2=S)c1Br	PfHsp90 set2 119 (no result: MITF TRPM1 HTS)
COc1cc(NS(=O)(=O)c2ccc(N/C=C(\C#N)c3nc4cc(Cl)ccc4o3)cc2)nc(OC)n1	MITF TRPM1 inh 77
Cc1cccc(C(=O)OCC(=O)NCCCc2ccccc2)c1	none
O=S(=O)(O)c1cc(OS(=O)(=O)c2ccccc2)cc2ccccc12	none (no result: MITF TRPM1 HTS)
COc1ccc(S(=O)(=O)N2CCCc3nc(-c4ccc(Br)cc4)ccc32)cc1	none (no result: PfHsp90 set2, NSD2 inh, MITF TRPM1 inh, Glyco luc inh, MITF TRPM1 HTS)
C=CCOC(=O)c1ccc(N2CCN(c3ccccc3)CC2)nc1	none
CC(C)N(C(=O)[C@H]1C[C@H](CC(=O)NCCCN(C)C)C(=O)N2CCc3c([nH]c4cc(-c5ccco5)ccc34)[C@]12C)C(C)C	MITF TRPM1 inh 73 (no result: NSD2 inh)
Cc1cc(N2CCOCC2)nc2ccc(NC(=O)CCC(=O)N3CCN(c4ccccc4F)CC3)cc12	MITF TRPM1 HTS 119.6
Cc1nc(NC(=O)CSc2nnc(C3CC3)n2N)c(Cl)cc1Cl	none
Cc1ccc(NC(=O)COc2ccc3c(c2)CCC3)nc1	Wnt act inconclusive, MITF TRPM1 HTS 93.9
Cc1nc2ccc(S(=O)(=O)NCC(=O)N(C)Cc3ccc(F)cc3)cc2s1	none (no result: Wnt act, PfHsp90 set2, MITF TRPM1 inh, Glyco luc inh, MITF TRPM1 HTS)
Cc1cccc(OCCNS(=O)(=O)c2ccc(Cl)cc2)c1	none
CCOC(=O)C(=Cc1ccc(-n2ccnc2)cc1)C(=O)OCC	Wnt act 56 (no result: MITF TRPM1 inh)
CCC(=O)Nc1cc(C(=O)OCC(=O)c2ccccc2)ccc1C	Wnt act 35
O=C(c1ccc2nccnc2c1)N1CCCC(Nc2ccc(F)c(F)c2)C1 (stereo not given)	none (no result: Glyco luc inh)

Source: PubChem
